Methyltransferases: Primary Screen for Target Class Profiling of Small Molecule Inhibitors of Methyltransferases | actives 3.9% (n = 25,000) | purified enzyme, MTase-Glo SAH luminescence; active compounds read low | AID 1745853, 2022 | calls only at 40 µM; call rule not given here
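Each enzyme was assayed with SAM and its substrate. SAH formation detected by MTase-Glo luminescence; single-point 40 uM screen[…].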
Each line names hits and unclear results; the compound was inactive in the other large screens; ! = a repeat was not active. The sample as a whole holds a higher share of hits than the screen did.

CCC(C)NC(=O)Cn1nc2nc(Nc3ccc(F)cc3)ccn2c1=O (stereo not drawn)	none
O=C1N(Cc2ccc(F)c(F)c2)CCCC12CCN(c1nc3ccccc3o1)C2 (stereo not drawn)	none
Cc1ccc(Cn2c(=O)c3ccc(C(=O)NC(C)C)cc3n3c(=O)n(Cc4ccccc4)nc23)cc1	none
CC1(C)CC[C@]2(C(=O)O[C@@H]3O[C@H](CO)[C@@H](O)[C@H](O)[C@H]3O)CC[C@]3(C)C(=CCC4[C@@]5(C)C[C@@H](O)[C@H](O)[C@@](C)(CO)C5CC[C@]43C)C2[C@@H]1O (stereo partly drawn)	Methyltransferases active
O=C(O)c1ccc2c(c1)nc(Nc1cccc(Cl)c1)c1ccncc12	Methyltransferases active
CCCn1c(=O)c2ccccc2n2c(=O)n(Cc3ccc(C)cc3)nc12	none
COc1cc(C2Oc3c(OC)cc(CCCO[C@@H]4O[C@H](CO)[C@@H](O)[C@H](O)[C@H]4O)cc3C2CO)ccc1O (stereo partly drawn)	Methyltransferases active
C=C(C(=O)O)[C@@H]1CC[C@H](C)[C@@H]2CC(=O)C(C)=C2C1	Methyltransferases active
CC(=O)c1c(O)cc(O[C@@H]2O[C@H](CO)[C@@H](O)[C@H](O)[C@H]2O)cc1O	none
COc1ccccc1N1C(=O)c2cc3ccccc3n2CC1(C)C(=O)NC1CCCCC1 (stereo not drawn)	none
CC(=O)Nc1c2n(c3ccccc13)CC(C)(C(=O)NC1CCCCC1)N(Cc1ccccc1F)C2=O (stereo not drawn)	none
COc1ccc(N2CCN(S(=O)(=O)c3cc4c(cc3Cl)n(C)c(=O)n4C)CC2)cc1	none
COCCN1C(=O)c2cc(-c3ccc(OC)cc3)nn2CC1(C)C(=O)NCc1ccccc1OC (stereo not drawn)	none
Cc1cc2c(cc1S(=O)(=O)N1CCN(c3cccc(C)c3C)CC1)n(C)c(=O)n2C	none
COc1cc(F)ccc1-c1nccc2c(=O)cc(-c3cnn(C)c3)oc12	none
COc1cc(/C=C/C(=O)O[C@H]2[C@H](O)[C@@H](CO)O[C@@]2(CO)O[C@H]2O[C@H](COC(=O)c3ccc(O)cc3)[C@@H](O)[C@H](O)[C@H]2O)cc(OC)c1OC	none
COc1c2c(c(C)c3c1C(=O)OC3)O[C@@]1(C)C[C@@H](OC(C)=O)[C@]34O[C@](OC)(CC[C@]3(C)[C@H]1C2)OC4(C)C	Methyltransferases active
O=C(CCc1nnc2n(Cc3ccccc3Cl)c(=O)c3ccccc3n12)N1CCN(c2ccccn2)CC1	none
CN(C)C/C=C/C(=O)Nc1cccc(C(=O)Nc2ccc(Nc3nccc(-c4cccnc4)n3)cc2)c1	Methyltransferases active
CCC1Oc2ccc(NC(=O)Cc3ccc(OC)cc3)cc2CN(Cc2ccc3c(c2)OCO3)C1=O (stereo not drawn)	none
CCCn1c(=O)c2ccc(C(=O)NCC(C)C)cc2n2c(=O)n(Cc3ccccc3C)nc12	none
CN1C(=O)c2cc(C(=O)NCc3ccc(Cl)cc3)nn2CC1(C)C(=O)NC1CCCCC1 (stereo not drawn)	none
CC1(C(=O)NC2CCCCCC2)Cn2nc(-c3cccs3)cc2C(=O)N1c1ccc(F)cc1 (stereo not drawn)	none
COc1cc(F)c(-c2nccn2CC(O)c2ccccc2)cc1OC (stereo not drawn)	none
COc1cccc([S+](=O)([O-])N2CC(N3CCc4ccccc43)C2)c1	none
CC1CCN(S(=O)(=O)c2ccc3c(ccn3CC(=O)N3CCc4ccccc4C3)c2)CC1	none
CC1CCC(NC(=O)C2(C)Cn3c(ccc3-c3ccco3)C(=O)N2CC(C)c2ccccc2)CC1 (stereo not drawn)	none
CC(=O)c1ccc(O[C@@H]2O[C@H](CO[C@@H]3OC[C@@H](O)[C@H](O)[C@H]3O)[C@@H](O)[C@H](O)[C@H]2O)cc1	none
CC(C)Cn1c(=O)c2ccc(C(=O)NC3CCCCC3)cc2n2c(=O)n(CC(=O)c3ccccc3)nc12	none
COc1ccc(-c2n[nH]n3c2nc(=O)c2ccc(C(=O)NCc4cccnc4)cc23)cc1	none
COc1cc2nc(N3CCN(C)CC3)nc(NC3CCN(Cc4ccccc4)CC3)c2cc1OC	Methyltransferases active!
CSCC[C@H](NC(=O)[C@H](CO)NC(=O)[C@H](CCC(=O)O)NC(C)=O)C(=O)N[C@H](C=O)CC(=O)O	none
Cc1cc(C)cc(NC(=O)Cn2nc3n(C(C)C)c(=O)c4ccc(C(=O)NCC(C)C)cc4n3c2=O)c1	none
CCCn1c(=O)c2cc(F)ccc2n2c(SCC(=O)Nc3ccc(C)cc3C)nnc12	none
CCCN1C(=O)c2cc(C(=O)NCc3ccccc3OCC)nn2CC1(C)C(=O)NC1CCCC1 (stereo not drawn)	none
Cc1ccc(C(=O)N2CCC(N3C(=O)c4c(c(C)nn4-c4ccccc4)C3C)CC2)cc1 (stereo not drawn)	none
CC1CCCC(NC(=O)C2(C)Cn3c(ccc3-c3ccco3)C(=O)N2Cc2cccnc2)C1C (stereo not drawn)	none
O=c1[nH]c2ccc(S(=O)(=O)Nc3ccc(N4CCOCC4)cc3)cc2[nH]1	none
COc1cccc(CN2C(=O)c3cc4ccccc4n3CC2(C)C(=O)NCc2ccccc2)c1 (stereo not drawn)	none
CCOC(=O)c1cc2n(n1)CC(C)(C(=O)NC1CCCCC1)N(Cc1ccc(OC(C)C)cc1)C2=O (stereo not drawn)	none
O=C(Nc1ccc(Oc2ccnc3[nH]ccc23)c(F)c1)c1cccn(-c2ccc(F)cc2)c1=O	none
